# Source: PubChem BioAssay (NCI)
# “And” between values parts separate entries of the source, which are not always exact repeats. Equal entries are not always repeated. About 83,000 compounds went through this panel and 20% of them were active in at least one assay; those are over-represented in the sample as a whole.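 Single-dose data. Exposure time 48 hours. Values below 10 considered active.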 Values without a mark were called inactive. The source made the active and inactive calls.
# System: MDA-MB-468 breast
# Test: NCI-60 one-dose screen, 48 h (100 = growth as untreated, 0 = no growth, -100 = all killed)
# Conditions: 10 µM unless noted
row,SMILES,growth
1,CN(C)c1ccc(O)c2c1CC1CC3C(N(C)C)C(=O)C(C(N)=O)=C(O)C3(O)C(=O)C1=C2O (stereo not given),36.7%
2,O=C(/C=C/c1cccc2ccccc12)Nc1ncc(Cc2ccccc2)s1,-14.4% (active)
3,CN1CCN(C(=O)c2ccc(NC(=O)c3cc4c(nn3)NCCN4Cc3cc(Cl)ccc3Cl)cc2)CC1,60.9%
4,CCCCCCCCCCCCSC1=C(Cl)C(=O)C(OC)=C(OC)C1=O,20.9%
5,CCN(CC)CCCCCNc1cc(OC(=O)c2ccc(Cl)cc2)cc2cccnc12,71.6%
6,CC(=O)Nc1ccc(O)cc1,105% and 111%
7,O=C1c2cc3c(cc2-c2c1c1cc(Cl)c(Cl)cc1c(=O)n2CCCn1ccnc1)OCO3,-38.5% (active)
8,Cc1ccc(O)c(C(=O)c2ccccc2)c1,103%
9,Clc1ccc2[nH]cc(-c3nc(-c4c[nH]c5ncccc45)cs3)c2c1,45.2%
10,Cc1nc2sccn2c1-c1csc(Nc2cccc(Cl)c2C)n1,-13% (active)
11,COC(=O)C1=Nc2ccc(F)cc2/C1=C/c1sc(=S)[nH]c1O,13.4%
12,O=C1c2ccc3c4c(ccc(c24)C(=O)N1CCNCc1ccccc1)C(=O)N(CCNCc1ccccc1)C3=O,-62.9% (active)
13,CCCCCc1ccc(S(=O)(=O)Nc2cc(-c3csc(N)n3)ccc2OC)cc1,78.7%
14,Nc1nc(Nc2ccccc2SSc2ccccc2Nc2nc(N)nc(-c3ccc(C(F)(F)F)cc3)n2)nc(-c2ccc(C(F)(F)F)cc2)n1,132%
15,CS(=O)(=O)c1ccc(Cl)c([N+](=O)[O-])c1,103%
16,CCN(CC)CCN1C(=O)c2c(c(C)c3c(oc4cc(OC)ccc43)c2C)C1=O,114%
17,O=C1/C(=C/c2ccc(F)cc2)C=C(c2ccccc2)N1CCc1ccccc1,72.9%
18,O=C(NNc1nc2cc(F)c(F)cc2n2cccc12)c1cnccn1,17.5%
19,CCC(C)(C)c1cc(O)c(C(C)(C)CC)cc1O,-2.33% (active)
20,CCC(/C=C\C(C)=O)CC,102%

row,SMILES,growth
1,CSc1nc2nc3c(c(-c4ccc(C)cc4)c2c(=O)[nH]1)CN(C)C/C3=C\c1ccc(C)cc1,74.7%
2,Cc1ccc(C2=NN3C(C2)c2cc(Br)ccc2OC32CCN(Cc3ccccc3)CC2)o1 (stereo not given),105%
3,O=c1ccc2ccc(OCCN3CCCCC3)cc2o1,105%
4,Cc1ccc(NC(=O)Cn2c(Br)nc3c2c(=O)n(C)c(=O)n3C)cc1,10.4%
5,O=C(c1ccccc1O)N1CCCC1,94.1%
6,CCOC(=O)C1=C(C)N=C2SC=C(c3ccc(F)cc3)N2[C@H]1c1cn(-c2ccccc2)nc1-c1ccc(Cl)cc1,91.1%
7,COc1cc(C(=O)n2nc(N3CCN(C)CC3)c3cc(N)ccc32)cc(OC)c1OC,0.604% (active)
8,CN(C)CSc1nc2ccccc2s1,110%
9,C#CCOC(=O)[C@]1(C)CCC[C@]2(C)[C@H]3C[C@H]4C(C(C)C)=C[C@]3(CC[C@H]21)[C@@H]1C(=O)CCC(=O)[C@@H]14,78%
10,N#Cc1c(Nc2ccccc2)nn2cc(-c3nc4ccccc4s3)c(N)nc12,73.8%
11,O=[N+]([O-])c1ccc(/C=C/C2(CCl)OCCO2)cc1,108%
12,Cc1cccc(/C=C2\N=C(c3ccccc3)N(c3ccc(S(N)(=O)=O)cc3)C2=O)c1,99.2%
13,Nc1n[nH]c(-c2cc(Cl)ccc2O)c1-c1ccccc1,83.5%
14,COc1ccc(/C=C(/C(=O)N2CCNCC2)c2cc(OC)c(OC)c(OC)c2)cc1O,-4.45% (active)
15,COc1cnc2c(c1)C(=O)c1c-2n(CCCN2CCCC2)c(=O)c2cc([N+](=O)[O-])ccc12,-41.1% (active)
16,COc1cc2cc(CN3CCN(c4nccc(-c5ccc6ccccc6c5)n4)CC3)c(=O)[nH]c2cc1OC,51.4%
17,COc1cc2cc(Oc3cccc(NC(=O)Nc4cc(C(F)(F)F)cc(C(F)(F)F)c4)c3)c(C)nc2cc1OC,-8.12% (active)
18,O=C(COc1cc(O)c2c(=O)cc(-c3ccccc3)oc2c1)Nc1ccccc1C(F)(F)F,67.6%
19,N#C/C(=N\Nc1ccccc1)C(=O)Nc1cc(-c2ccccc2)nn1-c1ccccc1,-3.2% (active)
20,O=C1C(c2c[nH]c3ccccc23)=C(c2coc3cc(Br)ccc23)C(=O)N1O,91.6%
